The whole screen tested about 5,500 compounds, of which about 2,000 (36%) were called active. Roughly 18% stayed inconclusive and do not appear here. No stated cut-off is given here; in the data, active means normalized growth mostly below about 0.91 (no sharp cut-off); inconclusive means no clear call, values can overlap the other calls; inactive means mostly above about 0.92. The list shows a part of the results.
Test: chemical genetic growth profiling, strain panel (AID 1159580);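 further: tested at 20 µM; growth read once vehicle control cultures reached saturation at 30 °C; 1 = growth at the plate median or of vehicle wells; lower values mean less growth of the strain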
Conditions: growth OD

Measured: normalized growth

CS(=O)(=O)c1ccc([C@@H](O)[C@@H](CO)NC(=O)C(Cl)Cl)cc1
inactive: S. cerevisiae deletion strains, locus YKL009W, strain mrt4, active compounds read low 0.977 | S. cerevisiae deletion strains, locus YKL068W, active compounds read low 0.978 | S. cerevisiae deletion strains, locus YKL085W, strain MDH1 (second series), active compounds read low 0.988 | S. cerevisiae deletion strains, locus YKL085W, strain MDH1, active compounds read low 0.988 | S. cerevisiae deletion strains, locus YKL160W, strain elf1, active compounds read low 1.02 | S. cerevisiae deletion strains, locus YKL190W, strain CNB1, active compounds read low 0.991 | S. cerevisiae deletion strains, locus YKR001C, strain vps1, active compounds read low 0.99 | S. cerevisiae deletion strains, locus YKR026C, strain gcn3, active compounds read low 1.03 | S. cerevisiae deletion strains, locus YKR091W, strain srl3, active compounds read low 1.01 | S. cerevisiae deletion strains, locus YLL001W, strain dnm1, active compounds read low 1 | S. cerevisiae deletion strains, locus YLL026W, active compounds read low 1.02 | S. cerevisiae deletion strains, locus YLL041C, strain sdh2, active compounds read low 1.02 | S. cerevisiae deletion strains, locus YLR027C, strain aat2, active compounds read low 1.01 | S. cerevisiae deletion strains, locus YLR039C, strain RIC1, active compounds read low 0.947 | S. cerevisiae deletion strains, locus YLR058C, strain SHM2, active compounds read low 0.965 | S. cerevisiae deletion strains, locus YLR102C, strain apc9, active compounds read low 0.978 | S. cerevisiae deletion strains, locus YLR113W, strain HOG1, active compounds read low 0.998 | S. cerevisiae deletion strains, locus YLR221C, strain rsa3, active compounds read low 1.01 | S. cerevisiae deletion strains, locus YLR258W, strain gsy2, active compounds read low 1.02 | S. cerevisiae deletion strains, locus YLR262C, strain YPT6 (second series), active compounds read low 1.03 | S. cerevisiae deletion strains, locus YLR262C, strain YPT6, active compounds read low 0.849 | S. cerevisiae deletion strains, locus YLR268W, strain sec22, active compounds read low 0.983 | S. cerevisiae deletion strains, locus YLR320W, strain mms22, active compounds read low 0.991 | S. cerevisiae deletion strains, locus YLR330W, strain CHS5, active compounds read low 0.982 | S. cerevisiae deletion strains, locus YLR342W, strain FKS1 (second series), active compounds read low 1.01 | S. cerevisiae deletion strains, locus YLR342W, strain FKS1, active compounds read low 1.01 | S. cerevisiae deletion strains, locus YLR357W, strain rsc2, active compounds read low 1 | S. cerevisiae deletion strains, locus YLR370C, strain arc18, active compounds read low 1.03 | S. cerevisiae deletion strains, locus YLR371W, strain rom2, active compounds read low 0.993 | S. cerevisiae deletion strains, locus YLR384C, strain iki3, active compounds read low 1.02 | S. cerevisiae deletion strains, locus YLR418C, strain cdc73, active compounds read low 0.98 | S. cerevisiae deletion strains, locus YML016C, strain PPZ1, active compounds read low 0.981 | S. cerevisiae deletion strains, locus YML032C, strain rad52, active compounds read low 1 | S. cerevisiae deletion strains, locus YML120C, strain ndi1, active compounds read low 1.05 | S. cerevisiae deletion strains, locus YML124C, strain tub3, active compounds read low 0.993 | S. cerevisiae deletion strains, locus YMR058W, strain fet3, active compounds read low 1.03 | S. cerevisiae deletion strains, locus YMR078C, strain ctf18, active compounds read low 0.975 | S. cerevisiae deletion strains, locus YMR125W, strain sto1, active compounds read low 1.04 | S. cerevisiae deletion strains, locus YMR129W, active compounds read low 1.02 | S. cerevisiae deletion strains, locus YMR205C, strain PFK2, active compounds read low 1.01 | S. cerevisiae deletion strains, locus YMR223W, strain ubp8, active compounds read low 1.02 | S. cerevisiae deletion strains, locus YMR231W, strain pep5, active compounds read low 1.03 | S. cerevisiae deletion strains, locus YMR263W, strain SAP30, active compounds read low 0.984 | S. cerevisiae deletion strains, locus YMR307W, strain GAS1, active compounds read low 1.06 | S. cerevisiae deletion strains, locus YNL067W, strain RPL9B, active compounds read low 0.973 | S. cerevisiae deletion strains, locus YNL071W, strain lat1, active compounds read low 1.03 | S. cerevisiae deletion strains, locus YNL128W, strain TEP1, active compounds read low 0.975 | S. cerevisiae deletion strains, locus YNL153C, strain GIM3, active compounds read low 0.981 | S. cerevisiae deletion strains, locus YNL183C, strain NPR1, active compounds read low 0.959 | S. cerevisiae deletion strains, locus YNL209W, strain ssb2, active compounds read low 1.04 | S. cerevisiae deletion strains, locus YNL233W, strain BNI4, active compounds read low 0.99 | S. cerevisiae deletion strains, locus YNL248C, strain rpa49, active compounds read low 1.07 | S. cerevisiae deletion strains, locus YNL250W, strain rad50, active compounds read low 0.981 | S. cerevisiae deletion strains, locus YNL271C, strain bni1, active compounds read low 0.995 | S. cerevisiae deletion strains, locus YNL298W, strain CLA4, active compounds read low 0.988 | S. cerevisiae deletion strains, locus YNL307C, strain MCK1, active compounds read low 0.985 | S. cerevisiae deletion strains, locus YNL322C, strain KRE1 (second series), active compounds read low 1.02 | S. cerevisiae deletion strains, locus YNL322C, strain KRE1, active compounds read low 0.983 | S. cerevisiae deletion strains, locus YNR049C, strain mso1, active compounds read low 1 | S. cerevisiae deletion strains, locus YNR052C, strain pop2, active compounds read low 0.993 | S. cerevisiae deletion strains, locus YOL006C, strain TOP1, active compounds read low 0.889 | S. cerevisiae deletion strains, locus YOL012C, strain htz1 1.83 | S. cerevisiae deletion strains, locus YOL147C, strain pex11, active compounds read low 0.99 | S. cerevisiae deletion strains, locus YOR001W, strain rrp6, active compounds read low 1.03 | S. cerevisiae deletion strains, locus YOR061W, strain CKA2, active compounds read low 0.944 | S. cerevisiae deletion strains, locus YOR069W, strain VPS5, active compounds read low 0.991 | S. cerevisiae deletion strains, locus YOR070C, strain gyp1, active compounds read low 1.03 | S. cerevisiae deletion strains, locus YOR080W, strain dia2, active compounds read low 1.02 | S. cerevisiae deletion strains, locus YOR083W, strain WHI5, active compounds read low 0.98 | S. cerevisiae deletion strains, locus YOR106W, strain vam3, active compounds read low 1.05 | S. cerevisiae deletion strains, locus YOR136W, strain idh2, active compounds read low 0.992 | S. cerevisiae deletion strains, locus YOR144C, strain elg1, active compounds read low 0.983 | S. cerevisiae deletion strains, locus YOR184W, strain ser1, active compounds read low 1.03 | S. cerevisiae deletion strains, locus YOR231W, strain MKK1, active compounds read low 0.967 | S. cerevisiae deletion strains, locus YOR265W, strain rbl2, active compounds read low 1.03 | S. cerevisiae deletion strains, locus YOR270C, strain vph1, active compounds read low 1.12 | S. cerevisiae deletion strains, locus YOR290C, strain snf2, active compounds read low 1.04 | S. cerevisiae deletion strains, locus YOR316C, strain cot1, active compounds read low 0.975 | S. cerevisiae deletion strains, locus YPL051W, strain arl3, active compounds read low 1.02 | S. cerevisiae deletion strains, locus YPL055C, strain LGE1, active compounds read low 0.984 | S. cerevisiae deletion strains, locus YPL078C, strain atp4, active compounds read low 1.04 | S. cerevisiae deletion strains, locus YPL106C, strain sse1, active compounds read low 1.01 | S. cerevisiae deletion strains, locus YPL240C, strain hsp82, active compounds read low 1.02 | S. cerevisiae deletion strains, locus YPL241C, strain CIN2, active compounds read low 0.968 | S. cerevisiae deletion strains, locus YPL256C, strain CLN2, active compounds read low 0.995 | S. cerevisiae deletion strains, locus YPR119W, strain clb2, active compounds read low 1 | S. cerevisiae deletion strains, locus YPR141C, strain kar3, active compounds read low 0.971 | S. cerevisiae deletion strains, locus YPR163C, strain tif3, active compounds read low 1 | S. cerevisiae deletion strains, locus YPR167C, strain met16, active compounds read low 0.975 | S. cerevisiae deletion strains, strain wtn01, active compounds read low 0.984 | S. cerevisiae strains, strain wild type, active compounds read low 0.963

— PubChem BioAssay AID1159580 (chemical genetic matrix, 2015)
